{"source": "PubChem BioAssay (EPA / NIEHS)", "note": "The source holds several records for some structures; these can differ, active in one and inactive in another. The source made the active and inactive calls. How the source made its calls: active means hit-call score of the fitted dose curve at least 0.9, where 1 is the maximum; inactive means score below 0.9."}
{"experiment": "ATG_BRE_CIS: Attagene CIS-FACTORIAL HepG2 Assay for human Bone Morphogenetic Protein (BMP) Response Element (BRE) (AID 2282933)", "conditions": "HepG2 BMP response element reporter, Attagene transcription factor profiling; actives raise or lower the signal", "procedure": "ATG_CIS is a cell-based, multiplexed-readout assay that uses HepG2, a human liver cell line, with measurements taken at 24 hours after chemical dosing in a 24-well plate.ATG_BRE_CIS is one of 52 assay component(s) measured or calculated from the ATG_CIS assay. It is designed to make measurements of mRNA induction, a form of inducible reporter, as detected with fluorescence intensity signals by Reverse transcription polymerase chain reaction (RT-PCR) and Capillary electrophoresis technology.Data from the assay component ATG_BRE_CIS was analyzed into 1 assay endpoint. This assay endpoint, ATG_BRE_CIS, was analyzed with bidirectional fitting relative to DMSO as the negative control and baseline of activity. Using a type of inducible reporter, measures of mRNA for gain or loss-of-signal activity can be used to understand the reporter gene at the transcription factor-level as they relate to the gene SMAD1. Furthermore, this assay endpoint can be referred to as a primary readout, because this assay has produced multiple assay endpoints where this one serves a reporter gene function. To generalize the intended target to other relatable targets, this assay endpoint is annotated to the dna binding intended target family, where the subfamily is Smad protein.\nHuman liver HepG2 cells are transiently transfected with multiple reporter transcription units (MRTUs) in 6-well plates using FuGene 6 reagent (Roche; 3 ml FuGene/1 mg DNA). The MRTU constructs are regulated by a cis-regulating element (promoter). […] A major difference between the CIS and TRANS system is that in CIS activities of endogenous TFs are measured, whereas the TRANS assay evaluates changes in activities of exogenous, chimeric NR-Gal4 proteins. […] At the end of 24 hour incubation, total RNA was isolated using TriZol reagent (Invitrogen). The isolated RNA is then reverse-transcribed using oligo(dT) primer and Mo-MLV reverse transcriptase (Invitrogen) with DNAse I (Ambion) treatment for 30 min. The one-tenth of the produced cDNA was amplified by PCR using Taq DNA polymerase (Invitrogen) and two reporter sequence-specific primers. The PCR products were fluorescently labeled by primer extension with 6-arboxyfluorescein (6-FAM) 5'-labeled reporter sequence-specific primer (2 min at 95 C, 20 s at 68 C and 10 min at 72 C) and these products were digested with 5U of HpaI (New England Biolabs) for 2h at 37 C. The fragments were purified using Qiaquick PCR columns (Qiagen), analyzed on an ABI 3130xL genetic analyzer (Applied Biosystems) with peak positions identified by using a set of X-rhodamine (ROX)-labeled MapMarker1000 molecular weight standards (BioVentures). The raw capillary electrophoresis data was processed using Attagraph software (Attagene)."}
{"smiles": "Oc1ccc(Cl)cc1Cc1ccccc1", "outcome": "inactive", "AC50": "9.67 µM (active)"}
{"smiles": "COP(=S)(OC)Oc1ccc([N+](=O)[O-])cc1", "outcome": "inactive"}
{"smiles": "Clc1ccccc1-c1nnc(-c2ccccc2Cl)nn1", "outcome": "inactive"}
{"smiles": "COc1nn(CSP(=S)(OC)OC)c(=O)s1", "outcome": "inactive"}
{"smiles": "CC(C)N(C(=O)COc1nnc(C(F)(F)F)s1)c1ccc(F)cc1", "AC50": "34.9 µM (active)"}
{"smiles": "O=S1OCC2C(CO1)C1(Cl)C(Cl)=C(Cl)C2(Cl)C1(Cl)Cl", "note": "(stereo not given)", "outcome": "inactive"}
{"smiles": "OCCOc1ccccc1", "outcome": "inactive"}
{"smiles": "COC(=O)c1ccccc1CS(=O)(=O)NC(=O)Nc1nc(OC)cc(OC)n1", "outcome": "inactive"}
{"smiles": "CC(C)(C)C(O)C(Oc1ccc(Cl)cc1)n1cncn1", "note": "(stereo not given)", "outcome": "inactive", "AC50": "7.92 µM (active)"}
{"smiles": "CNC(=O)Oc1ccccc1OC(C)C", "outcome": "inactive"}
{"smiles": "O=[N+]([O-])c1c(Cl)c(Cl)c(Cl)c(Cl)c1Cl", "outcome": "inactive"}
{"smiles": "COP(=S)(OC)Oc1ccc(SC)c(C)c1", "outcome": "inactive"}
{"smiles": "CCS(=O)(=O)c1cccnc1S(=O)(=O)NC(=O)Nc1nc(OC)cc(OC)n1", "outcome": "inactive"}
{"smiles": "[2H]C1([2H])[n+]2ccccc2-c2cccc[n+]2C1([2H])[2H]", "outcome": "inactive"}
{"smiles": "ClC1C(Cl)C(Cl)C(Cl)C(Cl)C1Cl", "note": "(stereo not given)", "AC50": "10.5 µM (active)", "outcome": "inactive"}
{"smiles": "COc1cc(OC)nc(NC(=O)NS(=O)(=O)c2cc(NC=O)ccc2C(=O)N(C)C)n1", "outcome": "inactive"}
{"smiles": "Oc1cc(Cl)ccc1Oc1ccc(Cl)cc1Cl", "AC50": "7.15 µM (active) [middle of 6 runs]", "outcome": "inactive"}
{"smiles": "COP(=O)(OC)OC=C(Cl)Cl", "outcome": "inactive"}
{"smiles": "O=C(O)C(F)(F)C(F)(F)C(F)(F)C(F)(F)C(F)(F)C(F)(F)C(F)(F)F", "outcome": "inactive"}
{"smiles": "O=C1c2ccccc2C(=O)N1SC(Cl)(Cl)Cl", "outcome": "inactive"}
{"smiles": "C[C@H]1[C@H](c2ccc(Cl)cc2)SC(=O)N1C(=O)NC1CCCCC1", "AC50": "17.7 µM (active)"}
{"smiles": "Cc1cc(C)nc(NC(=O)NS(=O)(=O)c2ccccc2C(=O)OC2COC2)n1", "AC50": "91 µM (active)"}
{"smiles": "CCOCN(C(=O)CCl)c1c(C)cccc1CC", "outcome": "inactive"}
{"smiles": "CCN(CC)C(=O)SCc1ccc(Cl)cc1", "AC50": "50 µM (active)"}
{"smiles": "O=C(O)COc1ccc(Cl)cc1Cl", "outcome": "inactive"}
{"smiles": "CC(C)(C)C(O)/C(=C\\c1ccc(Cl)cc1Cl)n1cncn1", "note": "(stereo not given)", "outcome": "inactive"}
{"smiles": "N#CN", "outcome": "inactive"}
{"smiles": "CCc1ccc(C(=O)NN(C(=O)c2cc(C)cc(C)c2)C(C)(C)C)cc1", "outcome": "inactive"}
{"smiles": "COC(=O)c1ccccc1S(=O)(=O)NC(=O)Nc1nc(C)nc(OC)n1", "AC50": "27.1 µM (active)", "outcome": "inactive"}
{"smiles": "CN1CSC(=S)N(C)C1", "AC50": "15.4 µM (active)"}
{"smiles": "CNC(=O)/C=C(\\C)OP(=O)(OC)OC", "outcome": "inactive"}
{"smiles": "CCC(C)(C)C(=O)OC1=C(c2ccc(Cl)cc2Cl)C(=O)OC12CCCCC2", "outcome": "inactive"}
{"smiles": "C#CCN1C(=O)COc2cc(F)c(N3C(=O)C4=C(CCCC4)C3=O)cc21", "outcome": "inactive"}
{"smiles": "CNC(=O)Oc1cccc(N=CN(C)C)c1", "AC50": "58.3 µM (active)"}
{"smiles": "O=[N+]([O-])/N=C1\\NCCN1Cc1ccc(Cl)nc1", "outcome": "inactive"}
